The panel holds about 79,000 compounds, 15% with a hit somewhere; the sample as a whole holds those more often. Active and inactive are the calls of the source. No stated cut-off is given here; in the data, active means growth inhibition above about 70%; inactive means the rest.
How the values were obtained:
[1] = NCI Yeast Anticancer Drug Screen. Data for the rad52 strain (AID 147);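 further: 0% = growth of vehicle-treated control cultures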; conditions: S. cerevisiae rad52 mutant growth inhibition, active compounds read high
In short: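 Measured: yeast growth inhibition. System: strain with a defined DNA damage repair alteration. Reference: vehicle-treated control cultures.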

[2] = NCI Yeast Anticancer Drug Screen. Data for the wt1 strain (AID 149);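 further: 0% = growth of vehicle-treated wt1 cultures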; conditions: S. cerevisiae wt1 strain (SPY 50644) growth inhibition, active compounds read high
In short: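 wt1 strain grown with compound or vehicle; inhibition taken from the growth difference.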

[3] = NCI Yeast Anticancer Drug Screen. Data for the rad50EPP+ strain (AID 151);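 further: 0% = growth of vehicle-treated control cultures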; conditions: S. cerevisiae rad50 mutant strain, active compounds read high
In short: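 One strain with a rad50 alteration (rad50EPP+) was compound-treated, its growth then compared to that of vehicle controls.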

[4] = NCI Yeast Anticancer Drug Screen. Data for the mgt1 strain (AID 153); conditions: S. cerevisiae mgt1 mutant growth inhibition, active compounds read high
In short: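 After exposure of the mgt1 yeast mutant to compound, growth was measured and reported as inhibition compared with vehicle controls.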

[5] = NCI Yeast Anticancer Drug Screen. Data for the rad50 strain (AID 155);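 further: 0% = growth of vehicle-only cultures of the same strain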; conditions: S. cerevisiae rad50 strain growth inhibition, active compounds read high
In short: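 DNA repair mutant yeast, compound exposure, growth read-out; inhibition is taken relative to vehicle.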

[6] = NCI Yeast Anticancer Drug Screen. Data for the mec2-1 strain (AID 157); conditions: S. cerevisiae mec2-1 strain, active compounds read high
In short: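 Test agents were screened against the mec2-1 yeast strain, with defined DNA repair or cell cycle alteration. Growth was scored as inhibition against vehicle-only controls.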

[7] = NCI Yeast Anticancer Drug Screen. Data for the rad14 strain (AID 159);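 further: 0% = growth of vehicle-treated control cultures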; conditions: S. cerevisiae rad14 strain growth inhibition, active compounds read high
In short: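 DNA repair-defective yeast, compound-exposed; % growth inhibition derived by comparison with vehicle-treated controls.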

[8] = NCI Yeast Anticancer Drug Screen. Data for the sgs1 mgt1 strain (AID 161);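 further: 0% = growth of cultures given vehicle only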; conditions: S. cerevisiae sgs1 mgt1 strain, active compounds read high
In short: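 Inhibition of yeast growth, normalised to vehicle-treated controls, is reported for a strain bearing genetic alterations in DNA damage repair.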

[9] = NCI Yeast Anticancer Drug Screen. Data for the cln2 rad14 strain (AID 165);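 further: 0% = growth equal to vehicle treated cultures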; conditions: S. cerevisiae cln2 rad14 strain, active compounds read high
In short: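 Growth of compound-exposed yeast (cln2 rad14 genotype) measured and expressed as inhibition relative to vehicle.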

[10] = NCI Yeast Anticancer Drug Screen. Data for the bub3 strain (AID 167); conditions: S. cerevisiae bub3 mutant strain, active compounds read high
In short: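 In this screen, a yeast mutant lacking normal mitotic checkpoint function is challenged with compound. Relative growth versus vehicle gives the inhibition value.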

[11] = NCI Yeast Anticancer Drug Screen. Data for the wt2 strain (AID 169);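 further: 0% = growth of vehicle-treated yeast cultures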; conditions: S. cerevisiae wt2 strain growth inhibition, active compounds read high
In short: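 Genetically defined yeast strains from a DNA-repair/cell-cycle panel were used. Compound-exposed yeast growth was measured, and the inhibition was calculated relative to vehicle treatment.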

[12] = NCI Yeast Anticancer Drug Screen. Data for the mlh1 strain (AID 171);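 further: 0% = growth of vehicle-treated control cultures of the same strain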; conditions: S. cerevisiae mlh1 strain growth inhibition, active compounds read high
In short: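 Here the genetically defined yeast mutant is grown with each compound, and the extent to which its growth falls below that of vehicle-exposed cells is reported.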

[13] = NCI Yeast Anticancer Drug Screen. Data for the sgs1 strain (AID 173);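 further: 0% = growth of vehicle-only control cultures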; conditions: S. cerevisiae sgs1 mutant, active compounds read high
In short: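 Relative growth inhibition, referenced to vehicle, was determined in a yeast strain with a defined alteration affecting DNA damage repair or cell cycle control after compound exposure.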

[14] = NCI Yeast Anticancer Drug Screen. Data for the mlh1 rad18 strain (AID 175); conditions: S. cerevisiae mlh1 rad18 strain growth inhibition, active compounds read high
In short: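 In this whole-cell yeast screen, a strain with altered DNA damage repair is challenged with compound, and its growth is measured against matched vehicle-treated controls.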

[15] = NCI Yeast Anticancer Drug Screen. Data for the rad18 strain (AID 177); conditions: S. cerevisiae rad18 mutant growth inhibition, active compounds read high
In short: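 Screen uses a yeast strain with a defined lesion in DNA damage repair; compound effect is read as loss of growth compared to untreated vehicle cultures.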

[16] = NCI Yeast Anticancer Drug Screen. Data for the CLN2oe strain (AID 163);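 further: 0% = growth of vehicle-only control cultures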; conditions: S. cerevisiae CLN2oe strain, active compounds read high
In short: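 Here, growth inhibition in a cell-cycle-altered yeast strain after compound exposure was quantified against vehicle control growth.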

[17] = at 5.0 µM (retest, dose inferred, filed as 0.5)
[18] = at 50.0 µM (retest, dose inferred, filed as 5.0)

Measured: growth inhibition

O=C(OCCN1CCCCCC1)C(c1ccsc1)C1CCCCC1 (stereo unspecified)
inactive: [1]; at 1.2 µM 15% | [1]; at 3.7 µM 14% | [1]; at 11.0 µM 50% | [1]; at 33.0 µM 57% | [1]; at 100.0 µM 50% | [2]; at 1.2 µM -67% | [2]; at 3.7 µM 13% | [2]; at 11.0 µM 16% | [2]; at 33.0 µM 19% | [2]; at 100.0 µM 19% | [3]; at 1.2 µM -1% | [3]; at 3.7 µM -1% | [3]; at 11.0 µM -1% | [3]; at 33.0 µM 0% | [3]; at 100.0 µM 2% | [4]; at 1.2 µM 8% | [4]; at 3.7 µM 21% | [4]; at 11.0 µM 34% | [4]; at 33.0 µM 36% | [4]; at 100.0 µM 37% | [5]; at 1.2 µM 11% | [5]; at 3.7 µM 17% | [5]; [17] 13% | [5]; at 11.0 µM 25% | [5]; at 33.0 µM 29% | [5]; [18] 39% | [5]; at 100.0 µM 46% | [6]; at 1.2 µM 3% | [6]; at 3.7 µM 10% | [6]; [17] -5% | [6]; at 11.0 µM 17% | [6]; at 33.0 µM 27% | [6]; [18] 13% | [6]; at 50.0 µM 33.4% | [6]; at 100.0 µM 32% | [7]; at 1.2 µM 35% | [7]; at 3.7 µM 36% | [7]; at 11.0 µM 40% | [7]; at 33.0 µM 43% | [7]; at 100.0 µM 52% | [8]; [17] 4% | [8]; [18] 55% | [9]; [18] 49% | [9]; at 50.0 µM 63.5% | [10]; at 1.2 µM 4% | [10]; at 3.7 µM 14% | [10]; [17] 61% | [10]; at 11.0 µM 37% | [10]; at 33.0 µM 58% | [11]; at 1.2 µM 6% | [11]; at 3.7 µM 17% | [11]; at 11.0 µM 22% | [11]; at 33.0 µM 39% | [12]; at 1.2 µM 8% | [12]; at 3.7 µM 21% | [12]; at 11.0 µM 24% | [12]; at 33.0 µM 29% | [12]; at 100.0 µM 35% | [13]; at 1.2 µM 17% | [13]; at 3.7 µM 29% | [13]; at 11.0 µM 34% | [13]; at 33.0 µM 31% | [13]; at 100.0 µM 40% | [14]; [17] 2% | [14]; [18] 33% | [15]; at 1.2 µM 7% | [15]; at 3.7 µM 18% | [15]; at 11.0 µM 34% | [15]; at 33.0 µM 34% | [15]; at 100.0 µM 43%
active: [5]; at 50.0 µM 81.9% | [8]; at 50.0 µM 84% | [9]; [17] 81% | [10]; [18] 88% | [10]; at 50.0 µM 83% | [10]; at 100.0 µM 79% | [11]; at 100.0 µM 72% | [14]; at 50.0 µM 79.4%

O=C1CSc2cc([N+](=O)[O-])ccc2N1
active: [10]; at 33.0 µM 74% | [10]; [18] 79% | [10]; at 50.0 µM 70.2% | [10]; at 100.0 µM 91%
inactive: [1]; at 1.2 µM 10% | [1]; at 3.7 µM 6% | [1]; at 11.0 µM 9% | [1]; at 33.0 µM 16% | [1]; at 100.0 µM 15% | [2]; at 1.2 µM 4% | [2]; at 3.7 µM 12% | [2]; at 11.0 µM 5% | [2]; at 33.0 µM 18% | [2]; at 100.0 µM -20% | [3]; at 1.2 µM -9% | [3]; at 3.7 µM 3% | [3]; at 11.0 µM -4% | [3]; at 33.0 µM 3% | [3]; at 100.0 µM -6% | [4]; at 1.2 µM 0% | [4]; at 3.7 µM 3% | [4]; at 11.0 µM -3% | [4]; at 33.0 µM -8% | [4]; at 100.0 µM 3% | [5]; at 1.2 µM -20% | [5]; at 3.7 µM -6% | [5]; [17] -1% | [5]; at 11.0 µM -22% | [5]; at 33.0 µM -18% | [5]; [18] -14% | [5]; at 50.0 µM 21.1% | [5]; at 100.0 µM -17% | [6]; at 1.2 µM -4% | [6]; at 3.7 µM -5% | [6]; [17] -31% | [6]; at 11.0 µM -10% | [6]; at 33.0 µM -21% | [6]; [18] -12% | [6]; at 50.0 µM -18.1% | [6]; at 100.0 µM -22% | [7]; at 1.2 µM -16% | [7]; at 3.7 µM -7% | [7]; at 11.0 µM -6% | [7]; at 33.0 µM -10% | [7]; at 100.0 µM -11% | [8]; [17] -14% | [8]; [18] -14% | [8]; at 50.0 µM -11% | [16]; at 1.2 µM -3% | [16]; at 3.7 µM -14% | [16]; at 11.0 µM -8% | [16]; at 33.0 µM -19% | [16]; at 100.0 µM -13% | [9]; [17] 23% | [9]; [18] 27% | [9]; at 50.0 µM 22.4% | [10]; at 1.2 µM 8% | [10]; at 3.7 µM 9% | [10]; [17] 0% | [10]; at 11.0 µM 23% | [12]; at 1.2 µM 18% | [12]; at 3.7 µM 5% | [12]; at 11.0 µM 6% | [12]; at 33.0 µM 0% | [12]; at 100.0 µM -22% | [13]; at 1.2 µM 19% | [13]; at 3.7 µM 19% | [13]; at 11.0 µM 17% | [13]; at 33.0 µM 36% | [13]; at 100.0 µM 11% | [14]; [17] -15% | [14]; [18] -2% | [14]; at 50.0 µM -5.25% | [15]; at 1.2 µM 0% | [15]; at 3.7 µM -18% | [15]; at 11.0 µM -3% | [15]; at 33.0 µM -2% | [15]; at 100.0 µM -13%
